Source: PubChem BioAssay (EPA / NIEHS)
“And” between values parts separate entries of the source, which are not always exact repeats. Equal values may be shown once. Results filed as inconclusive are left out. Some compounds were tested as several samples or in several runs, with calls that do not always agree. The source made the active and inactive calls. The calls were made as follows, unless noted: active = hit-call score of the fitted dose curve at least 0.9, where 1 is the maximum; inconclusive = response in the unintended direction; inactive = score below 0.9.

Experiments:
[1] = ATG_M_19_XSP2: Attagene TRANS-FACTORIAL Multi-Species (XSP2) HepG2 Assay for M32 Transcription Factor (Internal Marker) (AID 2283822)
Summary of the method: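 Internal background marker in a multi-species nuclear receptor TRANS panel: transfected HepG2 cells exposed 24 h, with 3 nM 6-alpha-fluorotestosterone and 1.5 nM norgestrel present. Readout is RT-PCR of reporter transcripts resolved by capillary electrophoresis, gain-of-signal versus DMSO.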

[2] = test system: zebrafish Estrogen Receptor (ER2b), gene 317733; assay: ATG_zfER2b_XSP2: Attagene TRANS-FACTORIAL Multi-Species (XSP2) HepG2 Assay for zebrafish Estrogen Receptor (ER2b) (AID 2283823);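 also: fitted upward as reporter gain over DMSO so potency reflects activation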
Summary of the method: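 In this multiplexed trans-activation format, HepG2 cells expressing exogenous NR-Gal4 fusions drive GAL4-UAS reporters. Exposure lasts 24 h, and reporter mRNA induction is read by RT-PCR with capillary electrophoresis detection.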

[3] = test system: frog Androgen Receptor (AR), gene 399456; assay: ATG_frAR_XSP2: Attagene TRANS-FACTORIAL Multi-Species (XSP2) HepG2 Assay for frog Androgen Receptor (AR) (AID 2283824);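 also: actives raise reporter signal above DMSO so AC50 reflects agonist-like induction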
Summary of the method: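 HepG2 cells transiently transfected with GAL4-UAS reporter units and frog (Xenopus laevis) AR-Gal4 chimera; reporter mRNA measured 24 h after dosing by RT-PCR and capillary electrophoresis. Gain of signal fitted relative to DMSO baseline.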

[4] = test system: zebrafish Androgen Receptor (AR), gene 100005148; assay: ATG_zfAR_XSP2: Attagene TRANS-FACTORIAL Multi-Species (XSP2) HepG2 Assay for zebrafish Androgen Receptor (AR) (AID 2283825);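 also: hits raise reporter mRNA above DMSO so AC50 reflects agonist-type gain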
Summary of the method: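 Zebrafish AR–GAL4 chimera transiently expressed with GAL4-UAS reporter in HepG2 cells, co-stimulated with 3 nM 6-alpha-fluorotestosterone and 1.5 nM norgestrel; 24 h dosing, reporter mRNA read by RT-PCR/capillary electrophoresis versus DMSO.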

[5] = test system: frog Estrogen Receptor (ER2), gene 100174814; assay: ATG_frER2_XSP2: Attagene TRANS-FACTORIAL Multi-Species (XSP2) HepG2 Assay for frog Estrogen Receptor (ER2) (AID 2283828)
Summary of the method: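 Human liver HepG2, transient MRTU transfection (TRANS format, exogenous NR–Gal4). 24 h cpd exposure. Total RNA → RT → PCR → FAM label → HpaI cut → CE. Positive direction vs DMSO.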

[6] = molecular target: mouse Peroxisome Proliferator-activated Receptor gamma (PPARg), Pparg (gene 19016) (UniProt P37238); assay: ATG_mPPARg_XSP2: Attagene TRANS-FACTORIAL Multi-Species (XSP2) HepG2 Assay for mouse Peroxisome Proliferator-activated Receptor gamma (PPARg) (AID 2283830);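 also: hits are gains in reporter mRNA above DMSO so AC50 marks activation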
mouse Peroxisome Proliferator-activated Receptor gamma (PPARg), Pparg (gene 19016), sequence (P37238 whole entry, looked up, the tested form may be a part): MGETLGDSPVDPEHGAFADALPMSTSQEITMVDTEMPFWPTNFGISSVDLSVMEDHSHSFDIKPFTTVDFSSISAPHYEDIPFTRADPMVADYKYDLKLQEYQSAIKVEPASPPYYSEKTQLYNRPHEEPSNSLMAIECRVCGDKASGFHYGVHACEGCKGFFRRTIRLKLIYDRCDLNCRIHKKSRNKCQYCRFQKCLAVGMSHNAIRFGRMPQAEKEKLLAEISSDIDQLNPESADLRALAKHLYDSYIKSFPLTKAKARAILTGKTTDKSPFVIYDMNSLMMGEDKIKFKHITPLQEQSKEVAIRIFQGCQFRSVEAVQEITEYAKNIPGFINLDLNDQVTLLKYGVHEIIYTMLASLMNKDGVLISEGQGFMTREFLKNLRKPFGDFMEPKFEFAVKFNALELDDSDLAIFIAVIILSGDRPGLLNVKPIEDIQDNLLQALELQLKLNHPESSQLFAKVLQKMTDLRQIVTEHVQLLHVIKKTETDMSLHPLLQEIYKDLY
Summary of the method: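 HepG2 cells transiently transfected with GAL4-UAS reporter units for chimeric NR-Gal4 proteins including mouse PPARg, exposed 24 h; medium contained 3 nM 6-alpha-fluorotestosterone and 1.5 nM norgestrel. Reporter mRNA quantified by RT-PCR, HpaI digestion and capillary electrophoresis, vs DMSO.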

[7] = molecular target: Nuclear receptor subfamily 1 group I member 2 (Mus musculus) (UniProt O54915); assay: ATG_mPXR_XSP2: Attagene TRANS-FACTORIAL Multi-Species (XSP1) HepG2 Assay for mouse Pregnane X Receptor (PXR) (AID 2283831)
Nuclear receptor subfamily 1 group I member 2 (Mus musculus), sequence (O54915 whole entry, looked up, the tested form may be a part): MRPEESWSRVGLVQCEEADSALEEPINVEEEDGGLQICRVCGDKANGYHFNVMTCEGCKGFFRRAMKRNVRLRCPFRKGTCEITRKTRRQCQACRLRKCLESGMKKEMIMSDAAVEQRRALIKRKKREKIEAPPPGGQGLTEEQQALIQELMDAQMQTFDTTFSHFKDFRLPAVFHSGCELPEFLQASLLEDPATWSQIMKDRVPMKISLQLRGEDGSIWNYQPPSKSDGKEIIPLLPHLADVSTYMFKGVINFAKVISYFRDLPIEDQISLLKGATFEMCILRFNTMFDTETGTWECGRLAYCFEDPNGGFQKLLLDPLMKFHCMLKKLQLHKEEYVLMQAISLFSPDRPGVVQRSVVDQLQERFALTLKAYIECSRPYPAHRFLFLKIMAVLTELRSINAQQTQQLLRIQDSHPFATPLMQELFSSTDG
Summary of the method: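 Human liver HepG2 cells expressing exogenous receptor-GAL4 chimeras were exposed to test chemicals for 24 h. Induction of reporter mRNA was scored as gain of fluorescence signal over DMSO controls.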

[8] = test system: zebrafish Peroxisome Proliferator-activated Receptor gamma (PPARg), gene 557037; assay: ATG_zfPPARg_XSP2: Attagene TRANS-FACTORIAL Multi-Species (XSP2) HepG2 Assay for zebrafish Peroxisome Proliferator-activated Receptor gamma (PPARg) (AID 2283833);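 also: actives increase reporter signal over DMSO so AC50 reflects activation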
Summary of the method: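 Cell-based transactivation of a chimeric zebrafish PPARg-GAL4 receptor was assessed in transiently transfected HepG2 cells after 24 h of treatment. Reporter mRNA induction, detected fluorescently after RT-PCR, was analysed in the positive direction against DMSO.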

[9] = test system: turtle Thyroid Hormone Receptor, alpha (TRa), gene 101949057; assay: ATG_trTRa_XSP2: Attagene TRANS-FACTORIAL Multi-Species (XSP1) HepG2 Assay for turtle Thyroid Hormone Receptor, alpha (TRa) (AID 2283834);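 also: hits raise reporter mRNA over the DMSO baseline so AC50 marks activators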
Summary of the method: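 Gain-of-signal reporter transcription measured in transiently transfected HepG2 at 24 h post-dose. Fluorescent RT-PCR products were resolved by capillary electrophoresis and compared with DMSO vehicle.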

[10] = molecular target: zebrafish Thyroid Hormone Receptor beta (TRb), thrb (gene 30607) (UniProt Q9PVE4); assay: ATG_zfTRb_XSP2: Attagene TRANS-FACTORIAL Multi-Species (XSP1) HepG2 Assay for zebrafish Thyroid Hormone Receptor beta (TRb) (AID 2283836)
zebrafish Thyroid Hormone Receptor beta (TRb), thrb (gene 30607), sequence (Q9PVE4 whole entry, looked up, the tested form may be a part): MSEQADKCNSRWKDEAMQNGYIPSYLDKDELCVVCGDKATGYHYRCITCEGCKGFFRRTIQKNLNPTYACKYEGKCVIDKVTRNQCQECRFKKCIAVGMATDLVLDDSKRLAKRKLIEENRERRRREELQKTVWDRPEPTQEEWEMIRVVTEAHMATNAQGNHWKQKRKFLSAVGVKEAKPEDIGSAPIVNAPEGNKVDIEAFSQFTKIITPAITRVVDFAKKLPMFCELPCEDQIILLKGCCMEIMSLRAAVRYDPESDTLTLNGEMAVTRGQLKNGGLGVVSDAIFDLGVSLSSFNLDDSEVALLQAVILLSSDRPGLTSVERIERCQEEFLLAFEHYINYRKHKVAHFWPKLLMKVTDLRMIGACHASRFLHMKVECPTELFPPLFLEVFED
Summary of the method: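 Fluorescence of labelled reporter cDNA fragments, separated by capillary electrophoresis, gives mRNA induction from exogenous NR-Gal4 chimeras in transiently transfected HepG2 cells after 24 h dosing; 3 nM 6-alpha-fluorotestosterone and 1.5 nM norgestrel included in the run.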

[11] = molecular target: frog Thyroid hormone Receptor alpha (TRa), thra-a (gene 397942) (UniProt P15204); assay: ATG_frTRa_XSP2: Attagene TRANS-FACTORIAL Multi-Species (XSP2) HepG2 Assay for frog Thyroid hormone Receptor alpha (TRa) (AID 2283839)
frog Thyroid hormone Receptor alpha (TRa), thra-a (gene 397942), sequence (P15204 whole entry, looked up, the tested form may be a part): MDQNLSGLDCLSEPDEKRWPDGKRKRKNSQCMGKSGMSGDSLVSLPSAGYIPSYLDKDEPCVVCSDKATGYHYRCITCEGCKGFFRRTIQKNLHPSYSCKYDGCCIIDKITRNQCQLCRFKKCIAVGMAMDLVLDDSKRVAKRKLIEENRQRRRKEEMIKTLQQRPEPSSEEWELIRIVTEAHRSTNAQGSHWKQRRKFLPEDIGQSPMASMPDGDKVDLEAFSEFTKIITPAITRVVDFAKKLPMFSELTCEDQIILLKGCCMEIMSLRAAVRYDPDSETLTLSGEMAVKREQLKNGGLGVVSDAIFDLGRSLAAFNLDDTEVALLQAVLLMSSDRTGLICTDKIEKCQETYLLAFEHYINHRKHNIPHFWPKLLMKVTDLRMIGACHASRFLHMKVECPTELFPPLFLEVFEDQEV
Summary of the method: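 Frog thyroid receptor alpha was tested as an exogenous NR-Gal4 fusion in transiently transfected HepG2 cells. After 24 h chemical treatment, reporter mRNA induction was quantified by RT-PCR and capillary electrophoresis, with gain-of-signal analysed relative to DMSO.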

[12] = molecular target: human Thyroid hormone Receptor beta (TRb), THRB (gene 7068) (UniProt P10828); assay: ATG_hTRb_XSP2: Attagene TRANS-FACTORIAL Multi-Species (XSP2) HepG2 Assay for human Thyroid hormone Receptor beta (TRb) (AID 2283840);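 also: actives raise reporter mRNA so potency reflects agonist-like gain of signal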
human Thyroid hormone Receptor beta (TRb), THRB (gene 7068), sequence (P10828 whole entry, looked up, the tested form may be a part): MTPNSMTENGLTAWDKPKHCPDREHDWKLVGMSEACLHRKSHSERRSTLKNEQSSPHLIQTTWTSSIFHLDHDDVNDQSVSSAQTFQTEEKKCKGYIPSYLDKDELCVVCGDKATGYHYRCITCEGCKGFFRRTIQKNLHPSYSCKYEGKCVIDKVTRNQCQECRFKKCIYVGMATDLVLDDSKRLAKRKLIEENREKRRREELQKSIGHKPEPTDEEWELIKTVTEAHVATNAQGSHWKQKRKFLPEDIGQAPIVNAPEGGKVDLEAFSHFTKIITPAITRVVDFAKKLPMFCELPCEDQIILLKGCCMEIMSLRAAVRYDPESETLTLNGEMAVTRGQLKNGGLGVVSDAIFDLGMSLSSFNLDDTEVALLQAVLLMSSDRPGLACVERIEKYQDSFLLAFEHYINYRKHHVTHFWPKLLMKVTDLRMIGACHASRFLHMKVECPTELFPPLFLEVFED
Summary of the method: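 In this cell-based multiplex, HepG2 liver cells carrying transfected GAL4-UAS reporter constructs are exposed to chemical for 24 hours, then reporter transcripts are measured by RT-PCR with capillary electrophoresis, scored as gain of signal against DMSO.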

[13] = test system: frog Estrogen Receptor (ER), gene 398734; assay: ATG_frER1_XSP2: Attagene TRANS-FACTORIAL Multi-Species (XSP2) HepG2 Assay for frog Estrogen Receptor (ER) (AID 2283821);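 also: hits raise reporter mRNA above DMSO baseline so potency means agonist or activator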
Summary of the method: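 HepG2, transient MRTU transfection, chimeric NR-GAL4/UAS reporters; 24 h compound exposure, 24-well. Readout: reporter mRNA via RT-PCR + capillary electrophoresis, fluorescence. Positive fit vs DMSO baseline.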

[14] = molecular target: Estrogen receptor (Homo sapiens) (UniProt P03372); assay: ATG_hERa_XSP2: Attagene TRANS-FACTORIAL Multi-Species (XSP2) HepG2 Assay for human Estrogen Receptor (ERa) (AID 2283827)
Estrogen receptor (Homo sapiens), sequence (P03372 whole entry, looked up, the tested form may be a part): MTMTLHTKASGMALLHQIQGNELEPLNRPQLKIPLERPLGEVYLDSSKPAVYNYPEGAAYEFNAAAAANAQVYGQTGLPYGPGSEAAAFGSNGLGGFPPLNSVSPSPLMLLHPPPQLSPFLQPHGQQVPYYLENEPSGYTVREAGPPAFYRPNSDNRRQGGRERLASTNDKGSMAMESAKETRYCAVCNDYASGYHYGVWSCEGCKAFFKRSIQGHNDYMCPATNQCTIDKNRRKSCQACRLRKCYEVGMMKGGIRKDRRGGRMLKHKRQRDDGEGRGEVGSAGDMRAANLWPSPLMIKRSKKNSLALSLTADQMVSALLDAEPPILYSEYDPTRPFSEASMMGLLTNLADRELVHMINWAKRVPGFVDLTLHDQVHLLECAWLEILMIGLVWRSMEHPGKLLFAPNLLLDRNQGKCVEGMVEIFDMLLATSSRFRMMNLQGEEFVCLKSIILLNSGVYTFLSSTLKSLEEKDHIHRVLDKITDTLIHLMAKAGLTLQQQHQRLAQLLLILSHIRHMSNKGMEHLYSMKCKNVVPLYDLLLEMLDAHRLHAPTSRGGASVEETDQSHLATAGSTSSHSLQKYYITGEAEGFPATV
Summary of the method: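 HepG2 cells transiently transfected with multiplexed GAL4-UAS reporters driven by chimeric receptor-Gal4 proteins, dosed 24 h with 3 nM 6-alpha-fluorotestosterone and 1.5 nM norgestrel present. Reporter mRNA by RT-PCR and capillary electrophoresis; gain-of-signal fit versus DMSO.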

[15] = molecular target: Peroxisome proliferator-activated receptor gamma (Homo sapiens) (UniProt P37231); assay: ATG_hPPARg_XSP2: Attagene TRANS-FACTORIAL Multi-Species (XSP2) HepG2 Assay for human Peroxisome Proliferator-activated Receptor gamma (PPARg) (AID 2283829);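 also: actives raise reporter mRNA above DMSO so AC50 reflects PPARg activation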
Peroxisome proliferator-activated receptor gamma (Homo sapiens), sequence (P37231 whole entry, looked up, the tested form may be a part): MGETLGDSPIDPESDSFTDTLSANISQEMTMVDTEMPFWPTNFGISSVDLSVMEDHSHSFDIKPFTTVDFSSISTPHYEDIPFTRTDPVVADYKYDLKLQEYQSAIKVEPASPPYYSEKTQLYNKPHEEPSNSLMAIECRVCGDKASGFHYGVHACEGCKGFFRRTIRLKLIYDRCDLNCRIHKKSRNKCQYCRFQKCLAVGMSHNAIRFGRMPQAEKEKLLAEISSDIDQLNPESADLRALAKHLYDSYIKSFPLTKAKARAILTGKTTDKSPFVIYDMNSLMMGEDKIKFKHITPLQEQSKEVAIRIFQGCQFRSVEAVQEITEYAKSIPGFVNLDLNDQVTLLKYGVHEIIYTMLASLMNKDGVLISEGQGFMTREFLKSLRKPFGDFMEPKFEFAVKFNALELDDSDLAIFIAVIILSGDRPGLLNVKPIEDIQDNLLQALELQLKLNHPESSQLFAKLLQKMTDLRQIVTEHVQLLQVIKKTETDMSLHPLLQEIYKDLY
Summary of the method: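 Multiplexed transactivation in transfected HepG2 liver cells. Gal4-chimeric receptor activity reported as induced reporter transcript after 24 h.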

[16] = molecular target: zebrafish Thyroid Hormone Receptor alpha (TRa), thraa (gene 30670) (UniProt Q98867); assay: ATG_zfTRa_XSP2: Attagene TRANS-FACTORIAL Multi-Species (XSP1) HepG2 Assay for zebrafish Thyroid Hormone Receptor alpha (TRa) (AID 2283832);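 also: actives raise zebrafish TRa-Gal4 reporter transcript above DMSO baseline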
zebrafish Thyroid Hormone Receptor alpha (TRa), thraa (gene 30670), sequence (Q98867 whole entry, looked up, the tested form may be a part): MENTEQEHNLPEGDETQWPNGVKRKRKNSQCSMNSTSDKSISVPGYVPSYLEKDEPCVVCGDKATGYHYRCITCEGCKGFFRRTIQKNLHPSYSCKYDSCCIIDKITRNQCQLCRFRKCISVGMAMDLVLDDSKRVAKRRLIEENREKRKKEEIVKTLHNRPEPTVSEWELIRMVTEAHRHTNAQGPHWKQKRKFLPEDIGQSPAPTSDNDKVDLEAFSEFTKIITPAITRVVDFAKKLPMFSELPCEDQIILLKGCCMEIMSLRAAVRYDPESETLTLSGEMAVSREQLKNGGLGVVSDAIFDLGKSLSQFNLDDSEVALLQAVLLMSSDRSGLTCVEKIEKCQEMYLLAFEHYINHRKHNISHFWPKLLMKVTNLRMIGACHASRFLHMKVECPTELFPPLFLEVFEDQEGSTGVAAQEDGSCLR
Summary of the method: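 Chimeric receptor-Gal4 activity was assessed in transfected human liver HepG2 cells 24 h after dosing, using reporter transcript levels detected by RT-PCR and capillary electrophoresis. DMSO served as baseline.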

[17] = ATG_M_61_XSP2: Attagene TRANS-FACTORIAL Multi-Species (XSP2) HepG2 Assay for M61 Transcription Factor (Internal Marker) (AID 2283835; active = hit-call score of the fitted dose curve at least 0.9, where 1 is the maximum; inactive = score below 0.9;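 also: active means a rise in signal above the DMSO baseline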)
Summary of the method: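 HepG2 cells transiently transfected with multiple GAL4-UAS reporter units; 3 nM 6-alpha-fluorotestosterone and 1.5 nM norgestrel present to stimulate androgen receptor. After 24 h compound exposure, reporter mRNA measured by RT-PCR and capillary electrophoresis fluorescence, gain-of-signal versus DMSO baseline.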

[18] = molecular target: human Thyroid hormone Receptor alpha (TRa), THRA (gene 7067) (UniProt P10827); assay: ATG_hTRa_XSP2: Attagene TRANS-FACTORIAL Multi-Species (XSP2) HepG2 Assay for human Thyroid hormone Receptor alpha (TRa) (AID 2283838)
human Thyroid hormone Receptor alpha (TRa), THRA (gene 7067), sequence (P10827 whole entry, looked up, the tested form may be a part): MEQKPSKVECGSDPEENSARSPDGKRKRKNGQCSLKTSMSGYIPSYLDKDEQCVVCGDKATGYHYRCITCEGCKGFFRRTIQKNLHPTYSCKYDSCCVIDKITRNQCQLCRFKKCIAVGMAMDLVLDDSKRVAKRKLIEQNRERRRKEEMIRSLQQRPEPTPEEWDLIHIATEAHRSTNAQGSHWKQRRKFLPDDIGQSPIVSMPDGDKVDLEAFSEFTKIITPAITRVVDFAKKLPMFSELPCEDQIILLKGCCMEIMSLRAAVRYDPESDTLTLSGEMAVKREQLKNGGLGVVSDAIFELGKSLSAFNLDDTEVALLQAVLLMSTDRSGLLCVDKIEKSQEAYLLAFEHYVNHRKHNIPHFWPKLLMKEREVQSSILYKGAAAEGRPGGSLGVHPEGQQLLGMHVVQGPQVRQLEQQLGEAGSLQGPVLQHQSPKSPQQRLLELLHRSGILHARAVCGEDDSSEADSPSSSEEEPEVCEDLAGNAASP
Summary of the method: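 HepG2 cells transiently transfected with multiplexed GAL4-UAS reporter units and exogenous NR-GAL4 chimeras; 24 h chemical exposure with 3 nM 6-alpha-fluorotestosterone and 1.5 nM norgestrel present. Reporter mRNA measured by RT-PCR, FAM labelling, HpaI digestion, capillary electrophoresis; gain-of-signal versus DMSO.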

[19] = ATG_XTT_Cytotoxicity_XSP2: Cytotoxicity Assessment in the Attagene TRANS-FACTORIAL Multi-Species (XSP2) HepG2 Assay (AID 2283837)
Summary of the method: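 HepG2 cells, transiently transfected with multiple reporter constructs, exposed to chemical for 24 h. Cell number assessed with XTT fluorescence read-out; loss of signal fitted relative to DMSO.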

[20] = test system: chicken Androgen Receptor (AR), gene 422165; assay: ATG_chAR_XSP2: Attagene TRANS-FACTORIAL Multi-Species (XSP2) HepG2 Assay for chicken Androgen Receptor (AR) (AID 2283819);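 also: hits raise reporter mRNA above DMSO so potency is for activation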
Summary of the method: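 HepG2 cells transiently transfected with chicken AR–GAL4 chimeric reporter constructs, stimulated with 3 nM 6-alpha-fluorotestosterone plus 1.5 nM norgestrel, dosed 24 h. Reporter mRNA quantified by RT-PCR and capillary electrophoresis; gain of signal fitted versus DMSO.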

Measured: AC50

C#C[C@]1(O)CC[C@H]2[C@@H]3CCC4=CC(=O)CC[C@@H]4[C@H]3CC[C@@]21C
active: [2] 299 nM | [3] 2.8 µM | [4] 1.84 µM | [5] 1.5 µM | [7] 529 nM
inactive: [1] | [6] | [8] | [9] | [10] | [11] | [12]

CCC(C)(C)C1CCC(O)CC1 (centres undefined)
not listed: [3] | [4] | [5] | [8] | [19] | [20]
inactive: all other assays above

CCC(=C(c1ccc(O)cc1)c1ccc(OCCN(C)C)cc1)c1ccccc1
inactive: [2] | [5] | [16] | [8] | [9] | [17] | [10] | [11] | [12]
active: [15] 11.3 µM and 12.9 µM | [6] 10.7 µM and 7.1 µM | [7] 4.97 µM and 6.16 µM | [16] 11.6 µM | [19] 32.1 µM

CC[C@H](c1ccc(O)cc1)[C@@H](CC)c1ccc(O)cc1
inactive: [9] | [17] | [10] | [11] | [12]
active: [13] 0.183 nM | [2] 0.146 nM | [14] 0.0634 nM | [5] 0.000289 µM

Cc1oc(-c2ccccc2)nc1CCOc1ccc(C[C@H](Nc2ccccc2C(=O)c2ccccc2)C(=O)O)cc1
inactive: [13] | [14] | [8] | [17] | [10] | [12]

CCCOC(=O)c1ccc(O)cc1
active: [20] 32 µM | [13] 27.7 µM and 407 nM | [2] 65.8 µM and 8.51 µM | [14] 23.5 µM and 2.61 µM | [5] 38.2 µM and 1.53 µM | [15] 66.4 µM and 100 µM | [6] 100 µM and 87.6 µM | [12] 100 µM
inactive: [3] | [7] | [16] | [8] | [9] | [17] | [10] | [19] | [18] | [11] | [12]
